# Test results from ChEMBL document CHEMBL1201862, “PubChem BioAssay data set” (2004).
# Only a part of the results of these assays is listed, not drawn at random. Active and inactive are the calls of the source. No cut-off for these calls is given here.
# Target: Luciferin 4-monooxygenase (Photinus pyralis) (UniProt P08659)
# Sequence (P08659 whole entry): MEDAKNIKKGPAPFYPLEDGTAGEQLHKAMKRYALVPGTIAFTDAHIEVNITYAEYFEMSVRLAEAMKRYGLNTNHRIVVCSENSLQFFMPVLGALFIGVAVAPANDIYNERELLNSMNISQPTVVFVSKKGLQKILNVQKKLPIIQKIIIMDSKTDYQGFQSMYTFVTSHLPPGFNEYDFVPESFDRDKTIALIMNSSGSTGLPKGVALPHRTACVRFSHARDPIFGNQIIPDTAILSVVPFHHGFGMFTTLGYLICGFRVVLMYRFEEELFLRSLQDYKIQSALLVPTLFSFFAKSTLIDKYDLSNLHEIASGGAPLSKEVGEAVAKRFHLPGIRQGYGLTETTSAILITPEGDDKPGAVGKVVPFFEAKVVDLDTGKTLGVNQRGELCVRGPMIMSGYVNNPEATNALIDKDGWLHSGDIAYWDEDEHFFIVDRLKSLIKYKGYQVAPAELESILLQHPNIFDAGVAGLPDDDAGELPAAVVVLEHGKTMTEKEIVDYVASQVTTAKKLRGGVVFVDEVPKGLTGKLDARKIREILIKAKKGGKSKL
compound,measurement,value
CC(O)[C@@H]1NC(=O)[C@H](CCCCN)NC(=O)[C@@H](Cc2c[nH]c3ccccc23)NC(=O)[C@H](Cc2ccccc2)NC(=O)[C@@H](NC(=O)[C@H](N)Cc2ccccc2)CSSC[C@@H](C(=O)N[C@H](CO)[C@@H](C)O)NC1=O (stereo partly specified),Potency,inactive
